Sensor-assay potency score (higher = more potent) data for 40 sequences are collected here from the OligoGym collection.
Also: reference of the scale not given here.

The first test has as its target SCN4A. The test can be described thus: pooled miR-30 sensor sort-seq; sequence = guide strand. The note with it: shRNA.
Consider TTGTAGTCAGCTGTGCTGCAGA, for which the sensor-assay potency score (higher = more potent) was -0.246.
In turn, TGCTCGACAATCTTGAAGCAGG yielded a sensor-assay potency score (higher = more potent) of -1.33.
The sequence TACTCCACATTCTTGGACCAGG registered a sensor-assay potency score (higher = more potent) of -1.18.
The same measure, in the same setting: as for TTGACCTTGACATTGAGCCAGC, the figure is -0.555.
On the same count and under the same terms, the figure for TTGAGCACGATGCAGATGGTGA is -0.925; for TTGATGCAGTAGTAGAACTTGC it is -0.382; for TTTGAACTTCTCAAGCATCTGC it is 1.21.
On the same count and under the same terms, the figure for TAGTCCTGTGTCATGAGGCGGA is -0.484.
TTCAGAACCATCTCTGCTGTGA had a sensor-assay potency score (higher = more potent) of 0.403.

In another test the target is SDHAF1. The test is described as above. The note with it: shRNA.
TCCTTGGACTGTCGCCGTCGTC registered a sensor-assay potency score (higher = more potent) of -1.69.
On the same count and under the same terms, the figure for TACTCGATGCGCAGCACGTCGG is -1.32; for TGTCGCCGTCGTCAGGCTGGGA it is -1.53; for TCGTGGGGGTTCCTTGGACTGT it is -2.02.
In the case of TCGATGCGCAGCACGTCGGACC, the sensor-assay potency score (higher = more potent) is -1.24.
On the same count and under the same terms, as for ATGCGCAGCACGTCGGACCGCG, the figure is -1.11; as for TGCGCAGCACGTCGGACCGCGG, -1.5.
Take TGGACTGTCGCCGTCGTCAGGC: the sensor-assay potency score (higher = more potent) was -0.932.
As to TACAGGCTCAGAACCTGCCTCT, the sensor-assay potency score (higher = more potent) was -0.402.
Still for that read-out and setting: the figure for ACTGTCGCCGTCGTCAGGCTGG is -1.04; for ATGCTGCCGGAACTCTGCCCGC it is -1.77.
The same measure, in the same setting: as for TTGGACTGTCGCCGTCGTCAGG, the figure is -1.17.

Another test concerns the target SDR9C7. Described as above. The note with it: shRNA.
TTGCCGAGAATGGCTGTCCGAT displayed a sensor-assay potency score (higher = more potent) of -0.982.
In turn, TTGCAGTTCTTGAACCAGCGAT came in with a sensor-assay potency score (higher = more potent) of -0.518.
Same read-out and setting: as for TTGTTCGCCCACTTTGTCCCTC, the figure is -0.717; as for TAGAGCTCACGCCTTATGCTGT, -0.719.
Still for that read-out and setting: the figure for TTATGTTTTTTAACTTGTCAGT is -0.963; for TTGATGACATCTCTGACTCTGG it is 0.0736; for TTAGGATGAAATCTGTCACAGG it is -0.552.
On the same count and under the same terms, the figure for TTCGCTCTTGGTGACATCCAGT is -0.405.
TAACTTGTCAGTATAGATGCGG came in with a sensor-assay potency score (higher = more potent) of -0.0735.
On the same count and under the same terms, as for ATGCTGTTGATGACATCTCTGA, the figure is -0.812; as for AACTTGTCAGTATAGATGCGGA, -0.682.
The same measure, in the same setting: as for TTGATGCTTTCGCTCTTGGTGA, the figure is -1.21.

In a further test the target is SEC11C. The test is described as above. Conditions: shRNA.
In turn, TGAACTATTGGAATGTCTCGTC came in with a sensor-assay potency score (higher = more potent) of 0.149.
On the same count and under the same terms, the figure for TCATGAACTTTGATTACTCTGT is 0.434.
Same read-out and setting: as for TTGGAATGTCTCGTCCTTCAAC, the figure is -1.07; as for TTCAACTTTAAAAACAACTATT, -1.15.
Still for that read-out and setting: the figure for ATTATTATCTCCTTTAGTCAGA is -0.731; for TGAACTTTGATTACTCTGTGAA it is 0.177.
Consider TTACTCTGTGAACTATTGGAAT, for which the sensor-assay potency score (higher = more potent) is -1.07.
